Screening results (PubChem BioAssay)
CCT modulator: cytosolic chaperonin activity modulation | purified chaperonin ATPase assay, HTRF ADP detection, 30 min | hit rate 0.3% among 360,000 | activity change, % (no concentration beside the values), hits read low; in the data active = activity change below about -30%
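TRiC at 40 or 20 nM final (batch-dependent) in 30 mM Tris pH 7.4, 100 mM KCl, 5 mM MgCl2, 1 mM DTT, with compound at single 76 uM and 10 uM ATP, 30 min at 37 deg C. ADP detected by HTRF Transcreener, 665/615 ratio.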
MmCpn inh: M. maripaludis TRiC chaperonin inhibition. Potency, µM (highest dose often 76.9 µM), usual class: inhibitors. AID 504842. purified Mm-Cpn ATPase, ADP Transcreener TR-FRET. hit rate 0.031% among 330,000; note: nearly all actives have a fitted effect of over 80% in size
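Quantitative HTS used 25 nM Mm-CPN and 10 uM ATP in magnesium/KCl Tris buffer, pH 7.4, with 1 mM DTT. Hydrolysis ran 30 min at 37°C; ADP was read by HTRF.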
G9a block: blocks human histone lysine methyltransferase G9a; hit rate 8.8% among 350,000; Q96KQ7; Potency, µM (top dose mostly 102 µM), actives largely listed as inhibitors; AID 504332; G9a H3K9 monomethylation, AlphaScreen, 2 h; note: nearly all actives have a fitted effect of over 75% in size
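Methyltransferase reactions run at room temperature for 2 h (20 nM enzyme, 500 nM biotin-H3K9 peptide, 20 uM SAM) after a 15 min compound preincubation; product detected by AlphaScreen beads and anti-H3K9me1 antibody.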
Sfp PPTase inh: blocks B. subtilis Sfp PPTase activity; Biochemical Sfp PPTase activity, qHTS; Potency, µM, most hits filed as inhibitors; hit rate 3.5% among 310,000;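 note: the enzyme is Sfp with the accession as filed and its product quenches rhodamine fluorescence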
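Step 1, compound plus 15 nM Sfp-PPTase, 15 min, room temperature. Step 2, add rhodamine-CoA (5 uM) and BHQ-2-YbbR (12.5 uM). Step 3, read 525/598 nm fluorescence at 0 and 30 min.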
VDR inhibitor: vitamin D3 receptor (human) inhibition | P11473 | VDR-SRC2-3 peptide fluorescence polarization, 2 h | Potency, µM, actives largely listed as inhibitors | hit rate 0.93% among 400,000 | AID 504847
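Fluorescence polarization assay of small-molecule disruption of VDR binding to coregulator peptide SRC2-3. Compounds and controls pin-transferred, then read after 2 h incubation at ambient room temperature.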
PLK1 PBD block: inhibitors of human PLK1 polo-box domain binding; Plk1 PBD binding of FITC phosphopeptide, fluorescence polarization; Potency, µM, most hits filed as inhibitors; hit rate 2.8% among 360,000; AID 720504; note: series mostly up to about 57 µM; nearly all actives have a fitted effect of over 65% in size
Target sequence (P53350 whole entry, looked up, the tested form may be a part): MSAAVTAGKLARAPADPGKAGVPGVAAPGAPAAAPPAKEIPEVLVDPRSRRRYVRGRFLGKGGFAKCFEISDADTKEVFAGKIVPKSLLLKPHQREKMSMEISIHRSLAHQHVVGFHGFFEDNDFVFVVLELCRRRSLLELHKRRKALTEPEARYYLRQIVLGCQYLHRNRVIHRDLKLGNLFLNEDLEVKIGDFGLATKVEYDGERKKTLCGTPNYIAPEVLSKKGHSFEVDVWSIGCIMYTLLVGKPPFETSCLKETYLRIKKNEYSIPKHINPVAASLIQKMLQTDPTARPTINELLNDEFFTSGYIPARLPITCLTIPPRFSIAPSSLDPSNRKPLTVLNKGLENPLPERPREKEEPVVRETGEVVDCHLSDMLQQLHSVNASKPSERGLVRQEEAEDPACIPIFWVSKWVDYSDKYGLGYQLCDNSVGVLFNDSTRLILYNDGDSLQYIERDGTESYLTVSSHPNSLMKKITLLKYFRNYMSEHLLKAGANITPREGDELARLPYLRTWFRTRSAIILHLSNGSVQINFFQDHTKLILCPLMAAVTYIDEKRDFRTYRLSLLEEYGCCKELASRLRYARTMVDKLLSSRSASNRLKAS
Hits are given with their value; [ ] = remark or other dose. An excerpt weighted towards active compounds, which were near 10% of everything screened. Unless noted, calls come from the whole dose curve; as a rule, active = well fitted curve in the direction sought with a large enough effect; inconclusive = small, poorly fitted or top-dose-only effect, or another doubt; inactive = no such curve, though single readings can be large; an effect the other way counts as inactive or inconclusive.

`O=C1c2ccccc2NC(c2cn[nH]c2-c2ccc(Cl)cc2)N1O` (configuration not stated) gave CCT modulator inactive, MmCpn inh inactive, G9a block 28µM, Sfp PPTase inh inactive, VDR inhibitor inactive and PLK1 PBD block inactive.
For COc1ccc(C(=O)Nc2cccc(OC(=O)c3ccco3)c2)cc1 the results were CCT modulator inactive, MmCpn inh inactive, G9a block 50µM, Sfp PPTase inh inactive, VDR inhibitor inactive and PLK1 PBD block inactive.
For COc1ccccc1N1CCN(c2nc(C)nc3c2oc2ccccc23)CC1 the results were CCT modulator inactive, MmCpn inh inactive, G9a block 40µM, Sfp PPTase inh 25µM, VDR inhibitor inactive and PLK1 PBD block inactive.
For COc1ccc(C(C)=O)c(OC(=O)c2ccco2)c1 the results were CCT modulator inactive, MmCpn inh inactive, G9a block 45µM, Sfp PPTase inh inactive, VDR inhibitor inactive and PLK1 PBD block inactive.
`C=CCc1cccc2ccc(=O)oc12` gave CCT modulator inactive, MmCpn inh inactive, G9a block inactive, Sfp PPTase inh inactive, VDR inhibitor inactive and PLK1 PBD block inactive.
`O=[N+]([O-])c1ccc(S(=O)(=O)CC(CN2CCOCC2)N2CCOCC2)cc1` (configuration not stated) gave CCT modulator inactive, MmCpn inh inactive, G9a block 56.2µM, Sfp PPTase inh inconclusive, VDR inhibitor inactive and PLK1 PBD block inactive.
`N#Cc1ccc(N2C(=O)[C@@H]3C(C(=O)c4cnccn4)=NN[C@@H]3C2=O)cc1` gave CCT modulator inactive, MmCpn inh inactive, Sfp PPTase inh 17.8µM, VDR inhibitor inactive and PLK1 PBD block inactive.
`CCc1ccccc1NC(=O)CN(c1cccc(OC)c1)S(C)(=O)=O` gave CCT modulator inactive, MmCpn inh inactive, G9a block inactive, Sfp PPTase inh inactive, VDR inhibitor inactive and PLK1 PBD block 29.9µM.
CCCCN(C(=O)c1ccc2c(c1)OCO2)c1ccccc1 was read as CCT modulator inactive, MmCpn inh inactive, G9a block 50µM, Sfp PPTase inh inactive, VDR inhibitor inactive and PLK1 PBD block inconclusive.
CCOC(=O)c1c(NC(=O)C2C3C=CC(C3)C2C(=O)O)sc2c1CCC(CC)C2 (configuration not stated) was read as CCT modulator inactive, MmCpn inh inactive, G9a block inactive, Sfp PPTase inh inactive, VDR inhibitor inconclusive and PLK1 PBD block 26.7µM.
For COC(=O)C1(C(C)=O)CC2=CC[C@@H]3C(=O)N(c4ccccc4)C(=O)[C@@H]3[C@@H]2Cc2ccccc2[C@@H]1C[N+](=O)[O-] (some centres not stated) the results were Sfp PPTase inh inactive and VDR inhibitor inactive.
For c1ccc(CNc2ncncc2-c2ccoc2)cc1 the results were G9a block inactive[0.501 µM], Sfp PPTase inh inactive and VDR inhibitor 50.1µM.
Screening COc1ccc(NC(=O)c2c(NCc3ccc(OC)c(OC)c3OC)sc3c2CCC3)c(OC)c1 returned G9a block 12.6µM and VDR inhibitor inactive.
`CCOC(=O)c1cnc2nc(C)nn2c1N` gave CCT modulator inactive, MmCpn inh inactive, G9a block 28µM, Sfp PPTase inh inactive, VDR inhibitor inactive and PLK1 PBD block inactive.
Screening Cc1ccc(NC(=O)C2CCCN(c3cnccn3)C2)cc1Cl (configuration not stated) returned G9a block inactive and VDR inhibitor inactive.
Screening COc1cccc(C2=Nn3c(nnc3-c3ccccc3C)SC2)c1 returned Sfp PPTase inh 63µM.
Screening COC(=O)[C@@H]1[C@H]2C[C@H]3c4[nH]c5ccccc5c4CCN3C[C@H]2CC[C@@H]1O returned G9a block inactive, Sfp PPTase inh inactive and VDR inhibitor inactive.
COCCN(CCOC)Cc1cc(=O)oc2cc3c(cc12)CCC3 was read as CCT modulator inactive, MmCpn inh inactive, G9a block 50µM, Sfp PPTase inh inactive, VDR inhibitor inactive and PLK1 PBD block inactive.
For O=C(NCc1ccccn1)Nc1cccc(NC(=O)NCc2ccccn2)c1 the results were CCT modulator inactive, MmCpn inh inactive, G9a block inactive, Sfp PPTase inh inactive, VDR inhibitor inactive and PLK1 PBD block inactive.
